# Source: PubChem
# PriA SSB inh = K. pneumoniae PriA-SSBct interaction inhibition | inhibition, % at 33 µM | 0.6% of 430,000 active | AID 1272365 | AlphaScreen SSBct-PriA binding, biotinylated peptide; in the data active means inhibition mostly above about 37%, no sharp cut-off; inactive means mostly below about 20%;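 further: plate controls were negative control peptide for no effect and reference peptide for full effect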
# FadD28 FP inh = inhibitors of Mycobacterium tuberculosis FadD28 bisubstrate binding | 0.22% of 360,000 active | inhibition, % at 12.5 µM | FadD28 bisubstrate probe binding, fluorescence polarization; in the data active means inhibition above about 8.5%, passing the limit was not always enough
# PrPC TRFRET = reduces human prion protein on the cell surface; P04156; cell surface PrPC, TR-FRET read-out; inhibition, % at 13.8 µM; 0.43% of 370,000 active; AID 720596; in the data active means inhibition above about 24%; further: 0% = median of the test wells and 100% = reference compound wells
# Vc quorum ag = induces V. cholerae light production without autoinducers; V. cholerae BH1578 lux reporter, luminescence, 6 h; activation, % at 18.7 µM; 0.16% of 350,000 active; AID 588436; in the data active means activation mostly above about 9.7%, no sharp cut-off
# PrP UTR inh = suppresses PrP 5' UTR mRNA reporter expression. cell-based PrP 5' UTR mRNA reporter, plate reader. AID 488862. 0.35% of 340,000 active. inhibition, % (concentration not given with the values); in the data active means inhibition above about 52%; further: 0 = median of the neutral control wells
# Active calls of the source: *; i = inactive; / = no result shown; + = active, no number. Rows were chosen to be rich in hits. Some 1.4% of all compounds tested hit in one or more screens of this group.
SMILES,PriA SSB inh,FadD28 FP inh,PrPC TRFRET,Vc quorum ag,PrP UTR inh
O=C(OCc1ccccc1)c1ccc(NCc2cc(O)ccc2O)cc1,1,1,46*,i,-22
COc1nn(C)cc1C(=O)Nc1ccc(OC(F)(F)F)cc1,0,/,/,/,/
Cc1c(-n2c(-c3ccccc3)csc2=NC(=O)c2ccccc2)c(=O)n(-c2ccccc2)n1C,44*,/,/,/,/
Cn1c(CCNC(=O)c2ccco2)nc2cc(NC(=O)C3CCCCC3)ccc21,-5,0,1,-1,-12
Cc1c(Cl)cccc1S(=O)(=O)N[C@H]1CCN(c2ccc(C(F)(F)F)cn2)C1,-11,/,/,/,/
CCN(CC)C(=O)c1sc(NC(=O)c2ccncc2)c(C(=O)OC)c1C,65*,-1,9,i,-30
CCOc1ccc(NC(=O)c2snnc2C)c([N+](=O)[O-])c1,52*,/,/,/,/
CCOC(=O)NN=Cc1ccc(OC)c(O)c1,-18,/,/,/,/
O=C(Nc1nc2c(s1)COCC2)c1cc2ccccc2[nH]1,-9,/,/,/,/
Cc1ccc(CSCCNC(=O)c2ccc(Cl)c(S(=O)(=O)N3CCOCC3)c2)cc1,-10,34*,9,0,-48
CC(C)C1Cc2c(sc3ncnc(NN)c23)CO1 (stereo unspecified),46*,0,-9,1,-11
CC(=O)Nc1ccc(NC(=S)NC(=O)c2ccccc2)cc1,-1,/,/,/,/
O=S(=O)(CCCOc1ccc(F)cc1)NCc1ccncc1,-20,/,/,/,/
COc1cc(CN2CCN(C[C@H](C)O)CC2)cc(OC)c1,-1,/,/,/,/
COCc1cc(C=NNC(=O)c2ccc(Cl)cc2)ccc1OC,-1,/,/,/,/
C(=NNc1nc(Nc2ccccc2)nc(Nc2ccccc2)n1)c1cccnc1,-4,/,/,/,/
O=C(Nc1nc(-c2ccccn2)cs1)c1ccc(Cl)cc1[N+](=O)[O-],110*,/,/,/,/
Cc1cccc(NC(=O)CN2C(=O)N/C(=C\c3ccccc3OCc3ccc(C(=O)O)cc3)C2=O)c1,-1,42*,-9,-4,-19
CC(=NNC(=O)c1cc(O)ccc1O)c1cccc(NC(=O)c2ccc(Cl)cc2)c1,-7,/,/,/,/
CCOc1ccc(NC(=S)Nc2ccc3nccnc3c2)cc1,33,/,/,/,/
COc1ccc(NC(=O)CSC2=Nc3cccnc3Nc3ccccc32)cc1OC,44*,/,/,/,/
COc1ccc(S(=O)(=O)/N=C2\C=C(Nc3ccc(O)cc3)C(=O)c3ccccc32)cc1,/,-1,56*,i,-118
CCOc1ccc(S(=O)(=O)Nc2ccccc2C(=O)O)c(C)c1C,-18,/,/,/,/
CCOC(=O)c1cnc(Nc2nc3ccccc3o2)nc1CSc1nnc(C)s1,-1,-4,2,i,-42
Cc1cc(Br)ccc1NC(=O)CSc1cccc2cccnc12,82*,/,/,/,/
SMILES,PriA SSB inh,FadD28 FP inh,PrPC TRFRET,Vc quorum ag,PrP UTR inh
Cc1cn(C)nc1C(=O)Nc1nc2ccc(Cl)cc2s1,-13,/,/,/,/
Cn1cccc1Cc1nnc(SCC(=O)Nc2ccc3c(c2)OCO3)n1-c1ccc(Cl)cc1,87*,/,/,/,/
CC(C)S(=O)(=O)c1cccc(C(=O)Nc2nnc(Cc3cccs3)o2)c1,41*,/,/,/,/
N#Cc1ccccc1Sc1ccccc1C(=O)Nc1nc(-c2ccccn2)cs1,34,/,/,/,/
CCOC(=O)NC(=O)CSc1ccccn1,-8,-3,2,-2,-20
O=C(Cn1ccc2ccccc21)Nc1cc(N2CCN(Cc3ccccc3)CC2)ncn1,44*,/,/,/,/
Cc1cccc(C=Nc2sc3c(c2C(=O)OC(C)(C)C)CCN(C)C3)c1O,45*,/,/,/,/
COc1ccc(Nc2cccccc2=O)cc1,-13,-2,-22,i,-24
COC(=O)c1ccc2c(c1)C(NC(C)=O)CCc1cc(OC)c(OC)c(OC)c1-2 (stereo unspecified),-14,-2,8,i,51
N#Cc1nc(-c2ccco2)oc1N1CCc2ccccc2C1,43*,0,1,0,-10
COc1ccccc1-c1cn2nnc(C(=O)NCc3c(C)noc3C)c2c(=O)[nH]1,25*,/,/,/,/
O=C(Cn1c(=O)oc2cc(S(=O)(=O)N3CCCC3)ccc21)NCc1ccc(F)cc1,104*,-1,4,0,-16
O=C(CSC1=Nc2cccnc2Nc2ccccc21)Nc1ccc(F)cc1F,41*,/,/,/,/
CCn1ccc(C(=O)Nc2nc(-c3nc4ccccc4s3)cs2)n1,-9,/,/,/,/
COc1ccc(NCC(=O)NN=C/C=C/c2ccccc2[N+](=O)[O-])cc1,26,/,/,/,/
Cc1ccc(C(=O)Nc2nc(-c3ccccn3)cs2)s1,47*,-4,20,0,10
O=C(COc1ccccc1F)Nc1ccc2c(c1)N(C(=O)c1ccco1)CCC2,-6,/,/,/,/
COC(=O)c1ccc(NC(=O)CSc2ncc(CO)n2Cc2ccc(F)cc2)cc1,8,/,/,/,/
CC(C)OC(=O)c1nnn(-c2nonc2N)c1CN1CCc2ccccc2C1,-2,-2,5,5,-32
